# GALK inh – qHTS Assay for Inhibitors of Human Galactokinase (GALK) | Potency, µM (doses to about 57.5 µM), inactives show at the top dose activity change, negative = inhibition, hits mostly inhibitors | AID 1868, 2009 | actives 0.007% (n = 270,000) | Purified GALK, Kinase-Glo residual ATP luminescence; further: on the % scale 0 is the no-effect control and ±100 the full control effect
# Target sequence (P51570 whole entry, looked up): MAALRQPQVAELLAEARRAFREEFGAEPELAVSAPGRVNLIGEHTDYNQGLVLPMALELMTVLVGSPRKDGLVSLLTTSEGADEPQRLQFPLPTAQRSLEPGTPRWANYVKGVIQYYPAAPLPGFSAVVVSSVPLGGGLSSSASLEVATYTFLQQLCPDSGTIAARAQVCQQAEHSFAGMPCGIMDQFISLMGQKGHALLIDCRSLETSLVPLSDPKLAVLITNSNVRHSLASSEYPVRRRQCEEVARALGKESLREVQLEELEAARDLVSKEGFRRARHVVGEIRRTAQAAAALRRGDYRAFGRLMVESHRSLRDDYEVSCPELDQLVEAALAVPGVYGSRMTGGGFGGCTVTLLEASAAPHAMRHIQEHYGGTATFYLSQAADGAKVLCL
#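 ATP-depletion format; final 35 uM ATP, 100 uM D-galactose, 5 nM enzyme; pH 8.0 HEPES/Mg2+ buffer; 60 min RT; luminescence read 10 min after detection reagent.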
# TrxR1 inh – qHTS Assay for Inhibitors of Mammalian Selenoprotein Thioredoxin Reductase 1 (TrxR1): qHTS. Thioredoxin reductase 1, cytoplasmic (Rattus norvegicus), O89049. recombinant rTrxR1, NADPH fluorescence consumption, selenite substrate. Potency, µM (doses to about 114 µM), without a hit: at the top dose activity change, negative = inhibition, usual class: inhibitors. actives 1% (n = 390,000); further: on the % scale 0 is the no-effect control and ±100 the full control effect; nearly all actives have a fitted effect of over 65% in size
#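 Rat TrxR1 (90 nM in the dispensed reagent) was pre-reduced with 400 uM NADPH for 5 min at room temperature, then incubated with compound for 15 min. After 400 uM selenite was added, NADPH fluorescence (Ex 340/Em 450 nm) was followed for 8 min.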
# TrxR1 substrate – qHTS Assay for Substrates of Mammalian Selenoprotein Thioredoxin Reductase 1 (TrxR1): qHTS | Thioredoxin reductase 1, cytoplasmic (Rattus norvegicus), O89049 | purified TrxR1 substrate turnover, NADPH consumption readout | Potency, µM (titrated, usually from 114 µM), inactives show at the highest dose activity change, negative = substrate turnover | actives 0.01% (n = 390,000); further: on the % scale 0 is the no-effect control and ±100 the full control effect; nearly all actives have a fitted effect of over 50% in size
#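 Rat TrxR1, dispensed at 90 nM, was prereduced with 400 uM NADPH (final) for 5 min at ~22 deg C, then incubated with compound 15 min before 400 uM selenite. A first-read NADPH fluorescence drop versus no-compound background flagged substrates.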
# A549 tox – Nrf2 qHTS screen for inhibitors: counterscreen for cytotoxicity | A549 ARE-Fluc cells, CellTiter-Fluor viability, 18-24 h | Potency, µM (titrated, usually from 46 µM), for inactives: at the top dose activity change, negative = cytotoxicity, hits mostly inhibitors | actives 0.16% (n = 390,000); further: on the % scale 0 is the no-effect control and ±100 the full control effect
#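 Cytotoxicity counterscreen: CellTiter-Fluor fluorescence was measured in A549 ARE_Fluc cells after 18-24 h of compound exposure in a concentration series. The subsequent BugLite luminescent read reports ARE-luciferase activity.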
# Nrf2 activator – qHTS of Nrf2 Activators | AREc32 ARE-luciferase reporter (MCF7-derived line), luminescence, 24 h | Potency, µM (doses to about 46.1 µM), for the others: at the top dose activation, most hits filed as activators | actives 0.31% (n = 410,000); further: % of control where 0% means no effect; nearly all actives have a fitted effect of over 65% in size
#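 ARE-driven firefly luciferase activity in AREc32 cells measured after a 24 hr compound exposure at 37 deg C, using Steady-Glo reagent and a 30 min room-temperature hold.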
# Nrf2 block – Nrf2 qHTS screen for inhibitors; A549 ARE-Fluc reporter, luciferase luminescence, 18-24 h; Potency, µM (top dose mostly 46 µM), for inactives: at the highest dose activity change, negative = inhibition, most hits filed as inhibitors; actives 2.1% (n = 360,000); further: on the % scale 0 is the no-effect control and ±100 the full control effect; nearly all actives have a fitted effect of over 60% in size
#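 Quantitative HTS in A549 cells stably bearing an antioxidant response element-firefly luciferase construct. Inhibition of Nrf2-driven transcription was scored by luminescence after 18-24 h of compound exposure at 37 °C.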
# * = called active by the depositor; u = inconclusive; x = no result shown; [ ] = remark or other dose. An excerpt weighted towards active compounds, which were near 3% of everything screened. The call rests on the fitted dose curve; in most records, active means well fitted curve in the direction sought with a large enough effect; inconclusive means small, poorly fitted or top-dose-only effect, or another doubt; inactive means no such curve, though single readings can be large; an effect the other way counts as inactive or inconclusive. Potency means the concentration at half of the fitted maximal effect.
SMILES,GALK inh,TrxR1 inh,TrxR1 substrate,A549 tox,Nrf2 activator,Nrf2 block
O=C(Nc1ccc(Cl)c(C(F)(F)F)c1)c1ccncc1,2%,20%,4%,-1%,1%,8%
O=C(NC(=S)Nc1ccc(F)cc1)c1ccc2c(c1)OCCO2,-2%,u,-2%,-2%,0%,u
CCOC(=O)Cc1csc(NC(=O)c2csc3c2CCCC3)n1,6%,-7%,5%,0%,0%,18µM*
COc1ccc(C2C(O)C(c3c[nH]c4ccccc34)=NN2C(=O)CCl)cc1 (configuration not stated),-7%,13µM*,-4%,-13%,u,6%
COc1ccc(CNC(=O)Cn2c(=O)nc(-c3ccccc3)c3cc(Cl)ccc32)cc1OC,x,14%[57.1 µM],5%[57.1 µM],u,0%,x
Cc1ccc(Cn2ncc(Cl)c(Cl)c2=O)cc1,0%,6.3µM*,5%,1%,u,17%
CN(C)CC(CCC(CN(C)C)C(=O)c1ccccc1)C(=O)c1ccccc1 (configuration not stated),-2%,2.8µM*,4%[57.1 µM],u,u,18µM*
FC(F)(F)c1cccc(N2CCN(c3ccc4nnc(-c5ccccc5)n4n3)CC2)c1,1%,35%,-7%,u,0%,16µM*
Cc1ccc(C)c(NC(=O)CSc2nccn2-c2cccc(C)c2C)c1,x,7%[57.1 µM],-4%[57.1 µM],-3%,0%,x
N#Cc1ccc(CN2CCN(C(=O)c3ccc(S(=O)(=O)NCc4ccco4)cc3)CC2)cc1,x,-30%,-2%,u,11%,8.2µM*
Nc1nnc(SC2CC(=O)N(c3ccccc3)C2=O)s1 (configuration not stated),5%,28µM*,-6%,-7%,1%,-18%
Cc1ccc(S(=O)(=O)N2CCOCC2)cc1C(=O)N1CCN(c2ccc(C(F)(F)F)cn2)CC1,x,-6%[2.29 µM],-3%[2.29 µM],0%,4%,26µM*
O=C(CC1Sc2ncnn2C1=O)Nc1ccccc1 (configuration not stated),-1%,4.5µM*,7%,1%,0%,22%
CCc1ccc(NC(=O)Cn2c(=O)ccc3cc(S(=O)(=O)N4CCCC4)ccc32)cc1,x,17%[57.1 µM],0%[57.1 µM],-1%,0%,x
COCCn1nnnc1C(c1cc2cc(C)ccc2[nH]c1=O)N1CCCCCC1 (configuration not stated),0%,4.5µM*,6%,2%[1.84 µM],1%,7%
O=C(Cn1ncc(Cl)c(Cl)c1=O)N1CCc2ccccc21,-1%,-67%,9%,2%,u,-7%
Cc1ccc(-n2c(O)c(C=Nc3cc(C)on3)c3ccccc3c2=O)c(C)c1,-3%,5%,-5%,u,0%[9.22 µM],23µM*
COc1ccc(-n2c(=S)[nH]c3cc(C(=O)Nc4cc(C(N)=O)ccc4OC)ccc3c2=O)c(OC)c1,17%,-15%[57.1 µM],4%[57.1 µM],-2%,0%,-11%
CN(C(=O)c1cc2nc(-c3ccco3)cc(C(F)(F)F)n2n1)c1ccc(OC(F)(F)Cl)cc1,x,-36%,-1%,1%,6%,u
CC(C)c1cccc(NC(=O)COC(=O)c2ccccc2OCc2cccc(Br)c2)c1,x,6%,-3%,x,x,x
COc1ccc(Cn2cc(C(=O)c3ccc(Cl)cc3)c(=O)c3cc4c(cc32)OCO4)cc1,x,34%,-2%,u,0%,u
CCOc1cc(CNC(=O)c2cc(-c3ccccc3)n[nH]2)cc(OCC)c1OCC,x,22%,3%,0%,1%,u
CSc1ccccc1OCc1cc(C(=O)N(C)Cc2ccc3nsnc3c2)no1,3%,-10%,-9%,9%,5%,u
Cc1ccccc1C(=O)N1CCN(c2ccc(NC(=O)CSc3ccc(Cl)cc3)cc2)CC1,-1%,10%,-9%,-28%,0%,21µM*
CCOc1ccc(OCC(=O)N2CCN(S(=O)(=O)c3ccccc3)CC2)cc1,x,x,x,x,-1%,x
SMILES,GALK inh,TrxR1 inh,TrxR1 substrate,A549 tox,Nrf2 activator,Nrf2 block
CN(C(=O)CSc1cn(CC(=O)N2CCCCCC2)c2ccccc12)c1ccccc1,x,2%,-3%,-1%,5%,u
S=C(NCCCc1cnc[nH]1)NCCCN(Cc1ccc(Cl)cc1)c1ccc(Br)cc1,x,1%,-8%,-9%,x,u
Cc1cccc2cc(C#N)c(NCCNC(=O)NC3CCCCC3)nc12,-3%,28%,36%,-10%,0%,9.2µM*
CCOC(=O)c1ccc(N2C(=O)c3[nH]nc(-c4ccc(OCC)cc4)c3C2c2ccc(OC)cc2OC)cc1 (configuration not stated),x,3%,-11%,16%,0%,-8%
Nc1ccc(/C=C/c2ccc3cccnc3c2)cc1,x,3%,0%[0.0914 µM],x,x,x
O=S(=O)(c1ccccc1)N1CCN(c2ccnc3cc(Cl)ccc23)CC1,-1%,10%[57.1 µM],-3%[57.1 µM],-19%,2%,23µM*
Cc1ccc(Cl)cc1N1CCN(C(CC(C)C)c2nnnn2CC2CCCO2)CC1 (configuration not stated),-2%,7%[57.1 µM],4%,-5%,0%,x
COc1ccc(CN2[C@@H](CC(C)=O)c3ccc(/C=C/C(C)=O)cc3S2(=O)=O)cc1,x,u,8%,0%,23%,4%
Cc1nc2nc(NC(=O)CC(C)C)[nH]n2c(=O)c1Cc1ccccc1,x,15%,7%,-2%,-1%,15%
O=C(NC(=S)Nc1ccc2c(c1)OCCO2)c1ccccc1,-3%,7.1µM*,0%,10%,-1%,x
Cc1ccccc1-c1nnc(SCC(=O)N2CCCCC2)o1,x,2%,1%,-6%,0%,21%
O=C1CNC(=O)/C1=C\c1ccc(O)cc1,1%,20µM*,u,-2%,3%,6%
Cc1ccc(O)c(NC(=O)c2cc(C)no2)c1,-2%,0%,2%,1%,13µM*,u
O=C1C=CC(=Nc2ccc3c(c2)Cc2cc(F)ccc2-3)O1,x,3.2µM*,6%,-8%,10%,u
COc1ccc(/C=N/Nc2nnc(-c3ncc[nH]3)c3ccccc23)cc1,-1%,6%,-3%,-24%,3%,-1%

# Screens from PubChem BioAssay.
